# High-throughput results deposited in PubChem BioAssay by National Center for Advancing Translational Sciences (NCATS).
# CHX counter – Cycloheximide Counterscreen for Small Molecule Inhibitors of Shiga Toxin | max response, % | cell reporter, cycloheximide protein synthesis inhibition counterscreen | actives 12% (n = 300,000); in the data active = max response mostly above about 13%, no sharp cut-off; inactive = mostly below about 14%; note: read at 38.3 µM for the half of the compounds with a filed dose
# HCMV inh – qHTS Assay for inhibitors of the human cytomegalovirus (HCMV). activity change, negative = inhibition, % at 57.5 µM. actives 4.5% (n = 410,000). HFF cells, HCMV-luciferase reporter, 72 h; active compounds read low; in the data active = activity change below about -60%; inconclusive = no clear call, values can overlap the other calls; inactive = above about -39%
#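 Steps: HFFs plated, 16 h 37C; compounds added; HCMV-luciferase added to MOI 1 PFU/cell; 72 h 37C; OneGlo reagent, 5 min room temperature; luminescence read, normalized to controls.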
# Pf growth 96h – Primary qHTS for delayed death inhibitors of the malarial parasite plastid, 96 hour incubation; P. falciparum luciferase reporter growth, 96 h; Potency, µM (top dose mostly 28.7 µM), hits mostly inhibitors; actives 6.9% (n = 320,000)
#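 Parasite growth measured via integrated firefly luciferase reporter in P. falciparum. Infected erythrocytes at 2% hematocrit, 0.05% parasitemia final were treated 96 hours at 37 C under 5% CO2, and luminescence was read.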
# Pf growth 48h – Primary qHTS for delayed death inhibitors of the malarial parasite plastid, 48 hour incubation; P. falciparum luciferase growth in erythrocytes, 48 h; Potency, µM (doses to about 28.7 µM), actives largely listed as inhibitors; actives 5.9% (n = 310,000)
#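 In quantitative HTS format, infected erythrocytes bearing luciferase-reporter parasites were treated for a single generation at 37 C. Luminescence after adding detection reagent served as the growth measure.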
# Shiga toxin inh – A qHTS for Small Molecule Inhibitors of Shiga Toxin; AID 2315, 2010; Vero cells, Shiga toxin protein synthesis inhibition reporter; inhibition, % at 38.7 µM; actives 9.2% (n = 290,000); in the data active = inhibition mostly above about 28%, no sharp cut-off; inactive = mostly below about 43%
# A number is an active result; . = inactive; ? = inconclusive; / = no result shown; [ ] = another dose, or the depositor's remark. The list is not random: actives were taken first. Their share in the collection is about 20%. Unless noted, calls come from the whole dose curve; as a rule, active = well fitted inhibition curve with a large enough effect; inconclusive = small, poorly fitted or top-dose-only effect, or another doubt; inactive = no such curve, though single readings can be large or run the other way.
SMILES,CHX counter,HCMV inh,Pf growth 96h,Pf growth 48h,Shiga toxin inh
CC1CCC(NC(=O)c2ccc3c(c2)N(Cc2cccc(Cl)c2)C(=O)c2ccccc2S3=O)CC1 (stereo unspecified),/,.,/,/,/
Nc1cccc(C(=O)OCC(=O)NC2CCCc3ccccc32)c1 (stereo unspecified),.,.,.,12µM,.
C/C=C(/C)C(=O)O[C@@H]1c2c(ccc3ccc(=O)oc23)O[C@@H]1C(C)(C)OC(C)=O,.,.,5.9µM,.,.
O=C(Cc1ccccc1)NCC(=O)N1CCCCCC1,19,.,?,/,.
COc1ccccc1CCNC(=O)c1ccc(OC)c(OC2CCN(C(C)C)CC2)c1,.,-62.2,.,?,.
O=C(CCNS(=O)(=O)c1ccc(Br)cc1)NCC(c1cccs1)N1CCOCC1 (stereo unspecified),/,.,/,/,/
COc1c2ccoc2nc2c(OC)c(OCC(OC(C)=O)C(C)(C)O)ccc12 (stereo unspecified),.,.,.,.,.
CC[C@@]12C(=O)N(c3cccc(Cl)c3)C(=O)N1[C@H](c1ccc(Br)cc1)[C@@H]1C(=O)N(C(C)(C)C)C(=O)[C@@H]12,/,.,?,9.3µM,/
CC(C)(C)OC(=O)CC(S(=O)(=O)c1ccccc1)S(=O)(=O)c1ccccc1,/,.,/,/,/
O=C1c2ccccc2C(=O)N1CC(=O)N1c2ccccc2Sc2ccc(C(F)(F)F)cc21,.,.,.,.,.
CCCCc1ccc(NC(=O)OC)cc1,.,.,.,.,45.7
Cc1ccc(CC(=O)Nc2nc3ccccc3s2)cc1,40,.,.,.,174
CCN(CC)c1nc(C#N)cc(-c2ccc(OC)cc2)n1,.,.,7.38µM,13.1µM,.
COc1ccc(CCNC(=O)C2CCN(S(=O)(=O)c3cccc4cccnc34)CC2)cc1OC,.,/,17µM,.,.
CCCCc1nc2sc3c(=O)[nH]c(=S)[nH]c3c2c2c1CCC2,/,.,/,/,/
CCOC(=O)c1c(C)n(C)c2cc(CN(C)C)c(O)c(S(=O)(=O)c3ccccc3)c12,23.5,-69.2,?,.,.
CC[C@@]12C(=O)N(c3cccc(C)c3)C(=O)N1[C@H](c1ccc(OC)cc1)[C@@H]1C(=O)N(C(C)(C)C)C(=O)[C@@H]12,.,/,?,?,.
CC(=O)c1cccc(OCc2cc(C(=O)N(C)Cc3ccc(C)o3)no2)c1,22,.,.,.,79
CCOC(=O)[C@@H]1[C@H]2COc3ccccc3[C@H]2N2C(=O)N(c3cccc(Cl)c3)C(=O)[C@@]12C,.,/,?,.,.
CCn1c(Cc2ccccc2)nnc1SCC(=O)Nc1ccc2c(c1)OCCO2,.,.,/,.,.
CCC(=O)N1CCc2cc(Br)cc(S(=O)(=O)N3CCCC(C(=O)N(C)c4ccc(Br)cc4)C3)c21 (stereo unspecified),/,.,/,/,/
COc1cccc(C(=O)COC(=O)COc2c(C)cc(C)cc2C)c1,/,.,?,.,/
Cc1ccc(-c2nc(CSCC(=O)NCCN3CCN(Cc4ccccc4)CC3)c(C)o2)cc1,.,-64.8,.,.,.
Cc1csc(=Nc2ccccc2)n1C,22,.,.,.,.
Cc1cc([N+](=O)[O-])c2[nH]c(C(=O)N/N=C/c3ccccc3C(=O)O)c(-c3ccccc3)c2c1,.,-80.2,?,?,.
SMILES,CHX counter,HCMV inh,Pf growth 96h,Pf growth 48h,Shiga toxin inh
O=C(c1ccc(CNS(=O)(=O)c2ccccc2)cc1)N1CCN(Cc2ccccc2)CC1,.,-76,/,.,.
CCOc1ccc(C(=O)Nc2cc(S(=O)(=O)Nc3ccccc3Cl)ccc2N2CCOCC2)cc1,.,.,2.62µM,?,.
O=C(CSc1ncn(-c2ccccc2)n1)Nc1nncs1,.,?,.[1.15 µM],.,.
O=C(Nc1ccc(Cl)cc1)N1CCSc2ccccc21,35,.,?,?,.
Cc1ccccc1-c1nc(NCCN(C)C)nc2ccsc12,/,.,/,/,/
CC1=NN(c2ccc(C(=O)OC(C)C)cc2)C(=O)/C1=C\C=C\c1ccco1,.,.,?,2.9µM,.
O=C(C[n+]1cc(-c2ccc(Cl)cc2)n2c1CCCCC2)c1ccccc1,25.5,.,?,?,52.3
CCN1CCN(CC(=O)Nc2nc3ccc(OC)cc3s2)CC1,.,.,?,/,.
COc1cc(C(=O)Nc2ccc(N(C)C)cc2)cc(OC)c1OC,24.5,.,.,.,58.2
Cc1ccc(S(=O)(=O)N2CCN(C(=O)c3cc(C4CC4)nn3-c3ccccc3)CC2)cc1,/,.,/,/,/
Cc1ccc(Cl)cc1NCN1C(=O)c2ccccc2C1=O,/,.,/,/,/
COc1ccc(C2C(C(=O)Nc3ccc(C)cc3C)=C(C)Nc3nc(SCc4cccc(C)c4)nn32)c(OC)c1 (stereo unspecified),/,.,/,/,/
COc1cccc(-n2ccn(CC(=O)Nc3ccccc3F)c(=O)c2=O)c1,/,.,/,/,/
CC1CCCCN1CCNC(=O)c1ccc2c(c1)N(Cc1cccc(Cl)c1)C(=O)c1ccccc1S2=O (stereo unspecified),.,.,.,2.9µM,.
COC1=CC(=O)OC(c2ccco2)C1 (stereo unspecified),/,.,/,/,/
CCN1CCOC(=O)C1CC(=O)Nc1ccc(C)c(Cl)c1 (stereo unspecified),/,.,/,/,/
N/C(=N\OC(=O)c1cccs1)c1ccccc1,35,.,?,.,80
Cc1ccc(F)cc1NC(=O)CSCc1nc2sc(C)c(C)c2c(=O)[nH]1,/,.,.,.,/
Cc1cccc(-n2ncc3c2CCCC3NC(=O)Cc2c(C)noc2C)c1C (stereo unspecified),.,?,.,?,.
CC(C)=CCN1CCN(Cc2ccc(C)s2)CC1CCO (stereo unspecified),.,-67,?,.,.
CCN1C(=O)CCN(C2CCCC2)c2nc(Nc3ccc(C(=O)NC4CCN(C)CC4)cc3OC)ncc21,/,-72.9,/,/,/
CCCCn1cc2c(c1-c1ccccc1Br)c(=O)n(C)c(=O)n2C,/,.,/,/,/
COc1cccc(CNC(=O)c2ccc(NC(=O)CC3SC(N4CCCC4)=NC3=O)cc2)c1 (stereo unspecified),/,.,?,?,/
Cc1ccc(S(=O)(=O)N2CCC(c3nnc(-c4cccc(C)c4)o3)CC2)cc1,/,-92.5,/,/,/
CCOC(CNC(=O)c1ccc2nc(N3CCC(C)CC3)sc2c1)OCC,25,.,9.3µM,?,.
SMILES,CHX counter,HCMV inh,Pf growth 96h,Pf growth 48h,Shiga toxin inh
CCOC(=O)c1cnn(-c2ccc([N+](=O)[O-])cc2)c1N,14.9,.,.,.,.
CCOc1ccc(CCNC(=O)CN2C(=O)NC(CCSC)C2=O)cc1OCC (stereo unspecified),.,.,.,.,.
CC(=O)c1ccc(N(CC(=O)NC2CCCCC2)C(=O)c2csnn2)cc1,.,.,.,.,.
CCOc1ccc(S(=O)(=O)N2CCN(C(=O)c3ccc(C)c(S(=O)(=O)N4CCOCC4)c3)CC2)cc1,/,-61,/,/,/
CCCCCCN1CCN(C2CN(Cc3cn(CCCC(=O)OC)nn3)S(=O)(=O)C2)CC1 (stereo unspecified),/,.,/,/,/
COc1ccc(N2Cc3ccccc3/C2=N\C(=O)Nc2ccccc2)cc1,23,.,.,.,.
